Screens: PubChem BioAssay, National Center for Advancing Translational Sciences (NCATS)
Sampled rows, rich in hits. Any-hit rate of the full collection: about 7.4%.
ELG1 genotox = qHTS screen for small molecules that induce genotoxicity in human embryonic kidney (HEK293T) cells expressing luciferase-tagged ELG1 | HEK293T ELG1-luciferase reporter, luminescence, 16 h | Potency, µM (series often up to 46 µM), for inactives: top-dose activity change, positive = activation, most hits filed as activators | actives 1.3% (n = 330,000); further: % of control where 0% means no effect; nearly all actives have a fitted effect of over 60% in size
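Luminescence read-out: rising ELG1-luciferase signal, reflecting elevated ELG1 protein under genetic stress, flags genotoxic compounds. Cells were treated for 16 hr at 37 °C before ONE-Glo detection.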
Luc counter = Counterscreen for Luciferase (Kinase-Glo TM) Inhibition. Kinase-Glo luciferase, ATP luminescence, 8 min. Potency, µM (top dose mostly 38.3 µM), without a hit: top-dose activity change, negative = inhibition, actives largely listed as inhibitors. actives 0.28% (n = 200,000). AID 1379, 2008; further: on the % scale 0 is the no-effect control and ±100 the full control effect; nearly all actives have a fitted effect of over 60% in size
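Luminescence was the read-out, taken after 8-minute incubation at ambient temperature. Luciferase turned over luciferin with 10 uM ATP in imidazole pH 7.2 buffer containing KCl, MgCl2, Tween 20 and BSA.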
Rab9 promoter act = qHTS Assay for Rab9 Promoter Activators; Huh7 Rab9 promoter-luciferase reporter, luminescence, 24 h; Potency, µM (doses to about 9.22 µM), inactives show at the highest dose activation, negative = inhibition, actives largely listed as activators; actives 2.8% (n = 320,000); further: % of control where 0% means no effect; nearly all actives have a fitted effect of over 60% in size
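Cell-based reporter: Huh7 stable for Rab9 promoter-driven luciferase, plated in reduced-serum medium with 10% FBS at 1500 cells/well, compound-treated 24 h at 37 °C, luminescence read after 10 min reagent.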
NPC1 promoter act = qHTS Assay for NPC1 Promoter Activators. Huh7 NPC1 promoter luciferase reporter, 24 h. Potency, µM (series often up to 9.22 µM), inactives show at the top dose activation, hits mostly activators. actives 2.4% (n = 320,000). AID 485313, 2010; further: % of control where 0% means no effect; nearly all actives have a fitted effect of over 60% in size
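Cells: Huh7 expressing luciferase under the NPC1 promoter, 1500/well. Seeded 2 h, compound added, incubated 24 h at 37 °C. Luciferase reagent, 10 min ambient, then luminescence.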
FLuc counter = qHTS profiling assay for firefly luciferase inhibitor/activator using purifed enzyme and Km concentrations of substrates (counterscreen for miR-21 project). Luciferin 4-monooxygenase (Photinus pyralis), P08659. purified FLuc, Km substrates, luminescence inhibition. Potency, µM (doses to about 57.5 µM), for the others: at the top dose activity change, negative = inhibition, hits mostly inhibitors. actives 6.9% (n = 360,000);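 further: plate controls were vehicle for no effect and reference inhibitor for full effect; nearly all actives have a fitted effect of over 55% in size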
Target sequence (P08659 whole entry, looked up): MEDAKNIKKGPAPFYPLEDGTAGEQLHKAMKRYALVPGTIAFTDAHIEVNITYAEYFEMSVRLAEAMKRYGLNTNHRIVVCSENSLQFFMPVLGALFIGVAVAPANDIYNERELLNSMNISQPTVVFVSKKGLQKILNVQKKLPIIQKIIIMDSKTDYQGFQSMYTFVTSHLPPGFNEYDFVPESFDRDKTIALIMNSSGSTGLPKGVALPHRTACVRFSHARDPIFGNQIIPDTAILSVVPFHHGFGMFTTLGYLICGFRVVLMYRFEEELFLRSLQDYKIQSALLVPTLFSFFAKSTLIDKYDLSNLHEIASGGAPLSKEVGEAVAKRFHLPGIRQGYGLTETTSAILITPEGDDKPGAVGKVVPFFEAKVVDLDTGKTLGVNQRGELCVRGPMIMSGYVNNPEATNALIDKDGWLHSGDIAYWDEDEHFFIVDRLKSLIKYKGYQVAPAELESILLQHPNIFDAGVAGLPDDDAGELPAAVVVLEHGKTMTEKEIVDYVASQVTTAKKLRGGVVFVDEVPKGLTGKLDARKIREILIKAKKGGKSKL
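Purified P. pyralis luciferase (10nM final) with 10uM D-luciferin and 10uM ATP (Km levels) in 50mM Tris acetate pH 7.5, 10mM Mg acetate, 0.01% Tween-20, 0.05% BSA; qHTS 6-point titration, ~60 µM downward; luminescence read.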
SMN2 splice enh = qHTS Assay for Enhancers of SMN2 Splice Variant Expression; HEK293 SMN2-luciferase splicing reporter, luminescence, 30-36 h; Potency, µM (series often up to 46.1 µM), inactives show top-dose activity change, positive = activation, usual class: activators; actives 2.8% (n = 210,000); AID 1458, 2008; further: % of control where 0% means no effect; nearly all actives have a fitted effect of over 55% in size
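HEK293 cells carry an SMN2 minigene-luciferase reporter in which exon 7 inclusion puts luciferase in frame. Cells were seeded at 2000 cells/well, attached for 10-12 hours, then exposed to compounds for 30-36 hours at 37C before ONE-Glo luminescence.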
Starred values were filed as active, the others as inactive; ? = inconclusive; · = not tested or not shown; [ ] = dose if it differs, or a comment. The call rests on the fitted dose curve; in most records, active means well fitted curve in the direction sought with a large enough effect; inconclusive means small, poorly fitted or top-dose-only effect, or another doubt; inactive means no such curve, though single readings can be large; an effect the other way counts as inactive or inconclusive. Potency means the concentration at half of the fitted maximal effect.

SMILES	ELG1 genotox	Luc counter	Rab9 promoter act	NPC1 promoter act	FLuc counter	SMN2 splice enh
COc1ccc(N(C(=O)Cn2nnc3ccccc32)C(C(=O)NCc2ccco2)c2ccncc2)cc1 (stereo not drawn)	-3%	·	2%	0%	-1%	·
Cn1c(=S)c2[nH]c(SCCN3C(=O)c4ccccc4C3=O)nc2n(C)c1=O	·	-2%[7.66 µM]	·	·	·	4%[9.22 µM]
CCS(=O)(=O)Nc1cc(C(=O)O)ccc1C	0%	6%	-8%	-1%	0%	9%
C=CCOc1ccc(CNc2nccs2)cc1	14%	-1%	25%	2%	13µM*	?
COc1ccc(Cl)cc1NC(=O)NCCc1c(C)nn(C)c1C	·	·	·	·	-2%	·
O=C(CCN1C(=O)C2C3CCC(C3)C2C1=O)OCC(=O)c1ccc(Cl)cc1 (stereo not drawn)	2%	·	0%	1%	?	·
Fc1ccc(-c2onc3ccc(C4OCCO4)cc23)cc1	-5%	0%	6%	6%	8.5µM*	-12%
COc1ccccc1NC(=O)C1=C(C)Nc2ncnn2C1c1ccc[nH]1 (stereo not drawn)	·	·	·	·	5%	·
Cc1ccc(/C=C/c2onc(C)c2S(=O)(=O)N2CCC(C(=O)NCc3ccc(C)o3)CC2)cc1	·	·	·	·	-8%	·
CC(=O)Nc1ccc(CNc2ncnc3ccc(-c4c(C)noc4C)cc23)cc1	4.1µM*	·	-2%	-11%	-13%	·
O=C(N/N=C/c1c(O)ccc2ccccc12)c1cccc(C(F)(F)F)c1	-8%	4%	-29%	-16%	1%	-106%
CC(C)(C)c1ccc(C(=O)NCCc2ccccc2)cc1	?	·	0.089µM*	0.35µM*	0.76µM*	·
CC(C)(C)c1ccc(C(=O)NC(=S)NCc2ccco2)cc1	9%	·	8%	19%	19µM*	·
CCCCC(=O)Nc1ccc(NC(=S)NC(=O)CC(C)C)cc1OC	0%	10%	4%	-4%	14%	?
Cc1cccc(NC(=O)/C(C#N)=C\c2cccnc2)c1	-2%	1%	-2%	0%	?	-12%
Cc1cc(C(=O)OCC(N)=O)c(C)n1-c1ccccc1	16%	1%	17%	16%	?	?
Nc1c(C(=O)Nc2ccc(Cl)cc2)oc2ccccc12	2.3µM*	4%	2.5µM*	1.4µM*	2.7µM*	24%
Nc1cccc(-c2nc3cc(S(=O)(=O)c4ccc5oc(-c6cccc(N)c6)nc5c4)ccc3o2)c1	5%	-2%	-7%	-18%	0%	-41%
O=C(Nc1cccc2cccnc12)c1ccc2c(c1)OCCO2	?	-9%	?	11%	12µM*	27%
COC(=O)c1ccc(COc2cc([N+](=O)[O-])cc3cccnc23)o1	-2%	-3%	-1%	0%	21µM*	·
CN(C)c1ccc(/C=N/NC(=O)CSc2ccccn2)cc1	?	·	?	27%	12µM*	·
O=C(CC1C(=O)NCCN1Cc1cccc(C(F)(F)F)c1)NCCc1cnccn1 (stereo not drawn)	0%	·	2%	-5%	2%	·
O=C(Nc1cccc(-c2cnc3ccccc3n2)c1)c1cccc(NC(=O)c2ccco2)c1	-6%	-3%	3%	2%	11µM*	?
Clc1ccc(-c2nc3ccncc3[nH]2)cc1	?	?	?	?	11µM*	11µM*
CCc1c(C)nc(SCC(=O)c2cccs2)c(C#N)c1C	9.2µM*	4%	?	3.2µM*	2.7µM*	16µM*
SMILES	ELG1 genotox	Luc counter	Rab9 promoter act	NPC1 promoter act	FLuc counter	SMN2 splice enh
Cc1nn(C(=O)c2ccccc2F)c(C)c1S(=O)(=O)N1CCOCC1	·	·	·	·	-15%	·
O=C(Nc1ccc(N2CCCC2)cc1)c1cccc(Cl)c1	1.2µM*	·	0.25µM*	0.32µM*	0.67µM*	·
COc1ccc2cc(CCNS(=O)(=O)c3ccc(C)cc3)c(=O)[nH]c2c1	·	·	·	·	-2%	-21%
Brc1ccc(/C=C/C=N/Nc2nc3ccccc3s2)cc1	2%	-3%	·	?	9.5µM*	-18%
O=c1[nH]c2ccc(NS(=O)(=O)c3ccc(F)cc3)cc2s1	·	·	·	·	-9%	·
O=C(Nc1ccccc1)c1cn2ccccc2n1	?	·	0.2µM*	0.32µM*	0.95µM*	·
CN1CCN(Cc2nc3cccc4c3c([n+]2[O-])-c2ccccc2-4)CC1	·	-1%[7.66 µM]	·	·	·	1%[9.22 µM]
CC(=O)N1CCC2(CCCN(c3ccccn3)C2)CC1	·	1%	·	·	·	-3%
O=C(Nc1cccc(Cl)c1)c1cnccn1	14%	·	25%	3%	-12%	·
COc1cc(CNC(=O)C2CCC(=O)N(C3CCCCCC3)C2)cc(OC)c1 (stereo not drawn)	-4%	·	18%	2%	3%	·
CCCN1CCC(=O)N([C@H](CSc2ccc(Br)cc2)c2ccccc2)CC1	12%	·	?	22%	17µM*	·
Cc1nnc(C)n1/N=C/c1cccc([N+](=O)[O-])c1	3%	-1%	-1%	-8%	-2%	2%
COc1ccc(C(=O)Nc2nnc(SCC(=O)NC3CCCC3)s2)c(OC)c1	2.9µM*	·	0.1µM*	0.1µM*	0.54µM*	·
CN(C)CCN(C(=O)c1ccco1)c1nc2cc3c(cc2s1)OCCO3	18µM*	·	18%	18%	-12%	·
FC(F)C(F)(F)C1=CC(c2cccs2)=NCCN1	-2%	-2%	0%	-2%	7%	0.71µM*
COc1ccc(Nc2nnc(SCC3CCCO3)s2)cc1 (stereo not drawn)	13%	1%	?	28%	19µM*	28%
COc1ccc(Nc2nnc(SCC(=O)NC3CCS(=O)(=O)C3)s2)cc1 (stereo not drawn)	11%	·	23%	22%	5.4µM*	·
CC(C)(CC(=O)O)CC(=O)N1CCN(c2nc3ccc(Cl)cc3s2)CC1	5%	·	-1%	-2%	-17%	·
O=C(Nc1ccc2c(c1)OCCO2)c1cncc(Br)c1	?	-8%	1.4µM*	3.5µM*	4.8µM*	10µM*
O=C(O)COc1cccc(NC(=O)c2ccccc2)c1	-1%	-8%	-1%	2%	?	20%
COc1ccc(/C=C(\NC(=O)c2ccc(OC)cc2)C(=O)Nc2ccccc2C(=O)O)cc1	0%	·	-7%	-2%	-1%	·
